Screening data (PubChem)
TcdB inh: blocks C. difficile toxin B glycohydrolase activity; actives 0.24% (n = 350,000); P18177; TcdB glycohydrolase enzymatic assay, plate reader; inhibition, % at 9.99 µM; AID 652162; in the data active = inhibition above about 10%
PrPC TRFRET: reduces human prion protein on the cell surface; inhibition, % at 13.8 µM; cell surface PrPC, TR-FRET read-out; P04156; actives 0.43% (n = 370,000); in the data active = inhibition above about 24%; also: 0% = median of the test wells and 100% = reference compound wells
DUSP3 inh: DUSP3 (human) phosphatase inhibition; P51452; recombinant VHR phosphatase, pNPP absorbance; inhibition, % at 13.3 µM; actives 0.52% (n = 290,000); in the data active = inhibition above about 50%
Target sequence (P51452 whole entry, looked up): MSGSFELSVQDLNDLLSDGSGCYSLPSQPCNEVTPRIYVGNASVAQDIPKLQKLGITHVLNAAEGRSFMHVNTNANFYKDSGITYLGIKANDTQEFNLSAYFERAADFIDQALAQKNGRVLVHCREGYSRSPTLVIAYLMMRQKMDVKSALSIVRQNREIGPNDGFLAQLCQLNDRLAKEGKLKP
* marks the source's active call; other numbers are inactive results; · = no result given. A selection: hits, their analogues and other compounds. The true share with any hit is near 0.82%.

SMILES	TcdB inh	PrPC TRFRET	DUSP3 inh
CC(=O)Nc1ccc(OC(=O)Oc2ccc(NC(C)=O)cc2)cc1	11*	0	-30
O=C(N[C@@H]1CC[C@H](CCNS(=O)(=O)c2ccc(F)cc2)O[C@H]1CO)C1CC1	0	·	·
O=C(C1CCC1)N1CC2(C1)[C@H](c1ccccc1)[C@H](CO)N2Cc1cncnc1	-3	·	·
O=C(OCc1ccc(Cl)cc1)c1cccnc1Cl	0	7	6
OCCC1CN(CCCc2ccccc2)CCN1Cc1ccc(F)cc1 (configuration not stated)	-2	5	56*
CCNC(=O)[C@@H]1[C@@H](CO)[C@@H]2Cn3c(ccc(C4=CCCC4)c3=O)[C@@H]2N1C(=O)CC1CC1	0	·	·
Cc1cccc(N(C)S(=O)(=O)c2ccc3[nH]cc(C(=O)N4CCOCC4)c(=O)c3c2)c1	·	7	35
NC(=O)Nc1ccc(Nc2ccccc2)cc1	15*	-3	8
Cc1ccnc(SC2CC(=O)N(c3ccc(C(C)C)cc3)C2=O)n1 (configuration not stated)	1	-4	51*
Cc1ccc(S(=O)(=O)Nc2ccc3c(c2)C(=O)N([C@H](C)CO)C[C@H](C)[C@H](CN(C)S(=O)(=O)c2ccccc2)OCCCC[C@@H](C)O3)cc1	-1	·	·
Cc1[nH]n(-c2ccccc2)c(=O)c1/C=N/O	2	1	4
Cc1c2ccncc2c(C)c2c1[nH]c1ccccc12	·	·	9
Oc1ccc(/C=N\Nc2cc(N3CCOCC3)nc(N3CCOCC3)n2)c(O)c1	-3	0	-2
COc1ccc(C(=O)C=CNNC(=O)c2ccc(Cl)cc2)cc1	0	6	58*
COc1cccc(S(=O)(=O)N2CC[C@@H]3[C@H](CO)N(C)c4ccc(C#Cc5cccnc5)cc4[C@@H]32)c1	-1	·	·
O=C(Nc1cc(F)ccc1F)N1C[C@@H]2[C@H](c3ccccc31)[C@@H](CO)N2CC1CCCC1	0	·	·
COc1ccccc1-n1c(CCC(=O)O)ccc1-c1ccccc1	11*	3	15
COc1ccc(-c2csc3nc(C(C)(C)C)oc(=O)c23)cc1OC	1	2	-23
CCOC(=O)c1c(-c2ccccc2)csc1NC(=O)CSc1ccccc1	·	4	1
O=[N+]([O-])c1cc(Cl)ccc1N1CCN(c2ccccc2O)CC1	-5	-7	12
CCCNC(=O)N1CC(=O)N2[C@H](C1)[C@H](c1ccc(-c3ccncc3)cc1)[C@@H]2CO	-1	·	·
COc1ccc(-c2ccc3c(c2)O[C@H](CN(C)C)[C@@H](C)CN([C@@H](C)CO)S3(=O)=O)cc1	0	·	·
C[C@@H]1CN([C@H](C)CO)C(=O)Cc2cc(NS(=O)(=O)c3ccc(F)cc3)ccc2O[C@@H]1CN(C)C	-1	·	·
CC(=O)N1[C@@H]2c3ccc(C4=CCCCC4)c(=O)n3C[C@H]1[C@H](CO)[C@H]2C(=O)NC1CCC1	0	·	·
O=C1/C(=C/c2cccnc2)SC(=S)N1CCc1ccccc1	0	6	-4
SMILES	TcdB inh	PrPC TRFRET	DUSP3 inh
COc1cccc(CNC(=O)C2CCCN(S(=O)(=O)c3ccc4c(c3)C(C)(C)C(=O)N4C)C2)c1 (configuration not stated)	0	12	10
O=c1[nH]c2cc(O)ccc2c2ccccc12	10*	11	·
Cc1c(-c2ccccc2Br)nc2ccccc2c1C(=O)O	-1	-3	·
O=C(CCNC(=O)c1ccccc1Cl)N/N=C\c1ccc(O)cc1	15*	0	24
COc1ccc(NC(=O)N(C)C[C@@H]2Oc3c(NC(=O)Nc4ccc(F)cc4)cccc3C(=O)N([C@H](C)CO)C[C@H]2C)cc1	1	·	·
COCc1ccc(CN2CCC(N3CCC(C(=O)N4CCCC4)CC3)CC2)o1	0	1	52*
COc1cc(/C=N/NC(=O)CCNC(=O)c2ccccc2Cl)ccc1O	-3	2	2
Nc1cc(N)nc(SCC(=O)Nc2ccc3c(c2)OCCCO3)n1	·	0	-8
O=C(CCN1CCCCC1)N[C@@H]1CC[C@H](CCNS(=O)(=O)c2ccc(F)cc2)O[C@H]1CO	1	·	·
C=C1C(=O)O[C@@H]2[C@H]3O[C@]3(C)CC/C=C(\C)CC[C@@H]12	2	5	·
O=C(c1ccccc1)c1cnc(Nc2ccccc2Cl)s1	·	·	27
Cn1c(=O)c(C(=O)NCCc2ccc(Cl)cc2)c(O)c2ccccc21	0	0	59*
